Compound activity from PubChem BioAssay.
Shown is part of a subset that was picked to be rich in hits.
ST2 inh: inhibitors of human ST2 (IL1RL1) binding to IL-33. Q01638. AlphaLISA ST2-Fc/biotin-IL-33 interaction, 1 h. inhibition, % for hits at 17 µM. 2.3% of 78,000 active. AID 1259354; in the data active means inhibition above about 30%
Target sequence (Q01638 whole entry, looked up): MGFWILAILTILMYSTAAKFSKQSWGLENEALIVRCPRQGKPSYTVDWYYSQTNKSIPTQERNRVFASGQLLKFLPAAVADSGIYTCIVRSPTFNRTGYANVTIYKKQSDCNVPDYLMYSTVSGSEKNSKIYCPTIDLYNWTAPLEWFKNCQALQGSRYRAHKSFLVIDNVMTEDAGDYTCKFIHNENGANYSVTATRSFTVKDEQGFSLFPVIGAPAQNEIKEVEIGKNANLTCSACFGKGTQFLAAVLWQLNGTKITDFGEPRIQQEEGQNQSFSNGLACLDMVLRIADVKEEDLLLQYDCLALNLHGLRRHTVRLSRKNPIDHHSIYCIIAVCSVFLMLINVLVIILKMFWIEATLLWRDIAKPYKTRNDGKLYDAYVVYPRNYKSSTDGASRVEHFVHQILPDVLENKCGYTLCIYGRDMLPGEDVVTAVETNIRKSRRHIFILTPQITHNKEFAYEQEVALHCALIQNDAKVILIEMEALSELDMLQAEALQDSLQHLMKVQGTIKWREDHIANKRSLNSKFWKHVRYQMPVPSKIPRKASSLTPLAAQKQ
Active calls of the source: *; i = inactive.

SMILES	ST2 inh
N[C@@H](Cc1c[nH]c2ccccc12)C(=O)O	i
COc1cc([N+](=O)[O-])ccc1N1C(=O)c2c(C)nc3ccccc3c2C1=O	i
COc1ccc(C2CC(c3cccs3)=NN2C(C)=O)cc1 (stereo unspecified)	i
COc1ccc(C2SCCN2S(=O)(=O)c2ccc(C)cc2)cc1[N+](=O)[O-] (stereo unspecified)	i
Cc1c(C(=O)NCC2(O)CCCNCC2)sc2ccccc12 (stereo unspecified)	i
COc1cc(N/C=C(/C#N)c2nc(-c3ccc(F)cc3)cs2)c(OC)cc1Cl	i
Cc1ccc(N2C(=O)C3C4C=CC(O4)C3C2=O)cc1[N+](=O)[O-] (stereo unspecified)	i
O=S(=O)(c1ccccc1)c1nc(-c2ccco2)oc1SCc1ccccc1F	i
NC(=O)c1ccc(C(=O)N(C2CCCCC2)C2CCCCC2)cc1	i
Cc1nnc(NC(=O)CS(=O)(=O)c2c[nH]c3ccccc23)s1	i
C[C@]12CC3CC(C(=O)N[C@H]4COC[C@@H]4N4CCOCC4)(C1)C[C@@](C)(C3)C2	i
CCOC(=O)c1c(NC(=O)COc2cc(C)c(Cl)c(C)c2)sc(C(C)=O)c1C	i
CCN1CCN(c2cc(C)c3cc(NC(=O)CCC(=O)N4CCCC4)ccc3n2)CC1	i
COc1ccc(/C=C2/C(=O)c3ccc(C(=O)O)cc3C2=O)cc1OC	i
CC(C)C(=O)NCCn1cc(C(C)c2ccccc2)nn1 (stereo unspecified)	i
CCOc1ccc2nc(N3CCCC(N4CCN(c5nonc5C)CC4)CC3)nc(C)c2c1 (stereo unspecified)	i
COc1ccc(Cl)cc1N(CC(=O)NCC1CCCO1)S(=O)(=O)c1ccccc1 (stereo unspecified)	i
CCc1ccccc1NC(=O)CSc1nnc(-c2ccncc2)n1-c1ccccc1	i
Cc1cccc(NC(=O)CCC2CCCCC2)n1	i
O=C(CN1C(=O)C(=O)c2ccccc21)c1ccccc1	i
O=C1NN(c2cccc(Cl)c2)C(=O)/C1=C\c1cccn1-c1ccc([N+](=O)[O-])cc1	59.0%*
Cc1cc(C)nc(N=C(N)Nc2ccccc2Cl)n1	i
N#Cc1cn(C(=O)CCCCCN2C(=O)c3ccccc3C2=O)nc1N	i
COc1ccc(C2=NN(S(=O)(=O)c3ccccc3)C(c3ccc(Br)cc3)C2)cc1 (stereo unspecified)	i
O=C1Nc2ccc(Br)cc2/C1=C/c1cccc(F)c1	30.0%*
SMILES	ST2 inh
c1ccc(OCC2=NNC(COc3ccccc3)=NN2)cc1	i
Cc1cc(C(F)(F)F)nc(CCNC2CCC3(CCNCC3)CC2)n1	i
O=C(CSc1nc2ccc([N+](=O)[O-])cc2[nH]1)Nc1nccs1	i
Cc1cc(/C=C2\C(=O)NC(=O)N(C)C2=O)c(C)n1-c1ccc(F)c(Cl)c1	46.0%*
COc1ccc(-c2nc3ccccc3o2)cc1NC(=O)C(C)C	i
O=C(Nc1cccc(C(F)(F)F)c1)N[C@H]1CO[C@H]2[C@@H]1OC[C@H]2OC(=O)Nc1ccc(Oc2ccccc2)cc1	31.0%*
Cc1cccc(-c2nc3cc([N+](=O)[O-])ccc3o2)c1	i
O=C(O)c1ccc2c(=O)n(-c3ccc(F)cc3)c(=O)[nH]c2c1	i
Cc1ccc(N2NC(=O)/C(=C/c3ccc(-c4cccc([N+](=O)[O-])c4)o3)C2=O)cc1C	61.0%*
O=Cc1ccc(S(=O)(=O)c2ccc(Cl)cc2)cc1	i
N=C1S/C(=C/c2ccc(-c3ccccc3C(=O)O)o2)C(=O)N1c1nccs1	i
CN1C[C@@H](NC(=O)Nc2cccc(F)c2)C[C@H]1c1nc(-c2ccc(F)cc2)no1	36.0%*
Cc1ccc(N2C(=O)c3cccc([N+](=O)[O-])c3C2=O)cc1Cl	i
COc1cc(/C=C2\C(=O)Nc3ccc(Br)cc32)cc(Br)c1O	i
COc1cc(OC)cc(C(=O)Nc2c3c(nn2-c2ccc(Cl)cc2)CSC3)c1	i
O=[N+]([O-])c1nn(-c2ccccc2)n(O)c1=NCc1ccc(F)cc1	i
NNc1nc2ccccc2s1	68.0%*
Cc1noc(C)c1-c1nc(CC(C)C)nn1-c1ccc2c(c1)OCO2	i
CCC(=O)Oc1ccc2c3c(c(=O)oc2c1)CCC3	i
O=C1c2ccccc2C(=O)N1CN(C(=O)c1ccccc1)c1ccc(Br)cc1	i
CC(C)c1ccc(NC(=O)c2ccc(Cl)cc2[N+](=O)[O-])cc1	i
O=C(C1CCCN1S(=O)(=O)c1cccc2nsnc12)N1CCCCC1 (stereo unspecified)	i
COC1(C#CC(=O)c2ccc([N+](=O)[O-])cc2)CCCCC1	61.0%*
O=C(NC1CCCCC1)c1noc2c1CCCC2	i
COc1ccccc1C(=O)C1CCCN(c2ccc(-c3nc(C)no3)cn2)C1 (stereo unspecified)	i
CCOc1cccc(OCCOCCN2CCN(C)CC2)c1	i
